PubChem BioAssay (Tox21)
Inconclusive results are not listed. Entries that show only a call come without a potency. Activity calls are given as the source filed them. Unless noted, calls come from the whole dose curve; as a rule, active = well fitted curve in the direction sought with a large enough effect in the repeat runs; inconclusive = weak or mixed curves; inactive = no such curve, though single readings can be large; an effect the other way counts as inactive or inconclusive.

Legend:
[1] = qHTS assay to identify aromatase inhibitors - cell viability counter screen (AID 743084);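 note: cells stimulated with testosterone during compound exposure; nearly all actives have a fitted effect of over 55% in size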
[2] = biological target: Aryl hydrocarbon receptor (Homo sapiens) (UniProt P35869); assay: qHTS assay to identify small molecule that activate the aryl hydrocarbon receptor (AhR) signaling pathway (AID 743085); note: nearly all actives have a fitted effect of over 15% in size; note: potency is the fitted concentration of half-maximal effect;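 for activation: HG2L7.5c1 human HepG2 liver cells with stably integrated DRE-driven firefly reporter; series mostly up to about 70 µM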
Summary of the method: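 Reporter assay in engineered HepG2 line HG2L7.5c1, whose plasmid carries twenty dioxin responsive elements upstream of firefly luciferase. Treatment lasted 24 h at 37C; ONE-Glo luminescence gauged induction.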

[3] = qHTS assay to identify small molecule that activate the aryl hydrocarbon receptor (AhR) signaling pathway - cell viability counter screen (AID 743086);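 note: HepG2 liver cells carrying the AhR DRE luciferase reporter; series mostly up to about 70 µM; nearly all actives have a fitted effect of over 45% in size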
Summary of the method: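 HepG2-AhR-luc (HG2L7.5c1) cells, 4000/well, treated 24 h at 37 C with compound; viability measured as CellTiter-Fluor fluorescence after 30 min in the same wells as the luciferase read.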

[4] = biological target: Peroxisome proliferator-activated receptor gamma (Homo sapiens) (UniProt P37231); assay: qHTS assay to identify small molecule agonists of the peroxisome proliferator-activated receptor gamma (PPARg) signaling pathway (AID 743094; active = well fitted activation curve with a large enough effect in the signal ratio in the repeat runs, not every such curve was filed as active; the % refers to the signal ratio)
Summary of the method: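 Beta-lactamase FRET fluorescence was the read-out after a 1 h room-temperature substrate step, following 17 h compound treatment at 37C of HEK293H cells expressing a UAS-driven bla reporter responsive to PPARg.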

[5] = biological target: Peroxisome proliferator-activated receptor gamma (Homo sapiens) (UniProt P37231); assay: qHTS assay to identify small molecule antagonists of the peroxisome proliferator-activated receptor gamma (PPARg) signaling pathway (AID 743191; calls by dose curve; note: series mostly up to about 63 µM; nearly all actives have a fitted effect of over 30% in size)
Summary of the method: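 GeneBLAzer PPARg UAS-bla HEK293H cells, 5 h post-plating, exposed to compounds 17 h at 37C. LiveBLAzer B/G FRET substrate added for 1 h at room temperature; beta-lactamase reporter read by fluorescence intensity.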

[6] = qHTS assay for small molecule agonists of the antioxidant response element (ARE) signaling pathway - cell viability counter screen (AID 743203; calls by dose curve; note: nearly all actives have a fitted effect of over 55% in size)
Summary of the method: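 HepG2 cells carrying ARE-driven beta-lactamase; 2,000 cells/well; 5 hrs plating; compound pinned from DMSO; 16 hrs 37C/5% CO2; CellTiter-Glo added; 30 min RT; luminescence.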

[7] = qHTS assay for small molecule activators of the heat shock response signaling pathway - cell viability counter screen (AID 743209); note: nearly all actives have a fitted effect of over 50% in size
Summary of the method: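 Luminescence from CellTiter-Glo, added after the beta-lactamase FRET read, gave the viability signal. Cells were HSE-bla HeLa treated with DMSO-dissolved compounds for 5 h at 37 C following overnight plating.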

[8] = qHTS assay for small molecule activators of the heat shock response signaling pathway (AID 743210; active = well fitted activation curve with a large enough effect in the signal ratio in the repeat runs, with a control signal flat, not every such curve was filed as active; the % refers to the signal ratio;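 note: HeLa cells with beta-lactamase reporter driven by heat shock elements; series mostly up to about 63 µM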)
Summary of the method: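 Quantitative high-throughput format using an engineered HeLa line in which heat shock response elements drive beta-lactamase; after 5 h with compound, cells received a B/G FRET substrate and fluorescence was read.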

[9] = qHTS assay to identify small molecule agonists of the peroxisome proliferator-activated receptor delta (PPARd) signaling pathway - cell viability counter screen (AID 743211); note: nearly all actives have a fitted effect of over 55% in size
Summary of the method: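 Multiplexed format: after the 2 h room-temperature LiveBLAzer B/G FRET step, CellTiter-Glo was added to the same wells. Luminescence after 30 min gave cell viability; compound exposure was 17 h at 37C.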

[10] = qHTS assay to identify small molecule antagonists of the peroxisome proliferator-activated receptor delta (PPARd) signaling pathway - cell viability counter screen (AID 743213); note: nearly all actives have a fitted effect of over 50% in size
Summary of the method: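 In this counter screen, HEK293H cells carrying a UAS-beta-lactamase reporter are co-treated with test compounds and 300 nM L165041 (final) for 17 h at 37 C; cell viability is quantified by CellTiter-Glo luminescence.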

[11] = biological target: Peroxisome proliferator-activated receptor delta (Homo sapiens) (UniProt Q03181); assay: qHTS assay to identify small molecule antagonists of the peroxisome proliferator-activated receptor delta (PPARd) signaling pathway (AID 743215; active = well fitted inhibition curve with a large enough effect in the signal ratio in the repeat runs, not every such curve was filed as active; the % refers to the signal ratio;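 note: cells stimulated with agonist L165041 at 300 nM final during compound exposure; series mostly up to about 62 µM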)
Summary of the method: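 Read-out is beta-lactamase FRET fluorescence, measured 2 h after substrate addition at room temperature. Beforehand, UAS-bla HEK293H cells carrying the PPARd reporter were exposed to compounds with L165041 at 300 nM final for 17 h at 37 C.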

[12] = biological target: Bile acid receptor (Homo sapiens) (UniProt Q96RI1); assay: qHTS assay to identify small molecule antagonists of the farnesoid-X-receptor (FXR) signaling pathway (AID 743217; active = well fitted inhibition curve with a large enough effect in the signal ratio in the repeat runs, not every such curve was filed as active; the % refers to the signal ratio)
Summary of the method: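 HEK 293T FXR-UAS-bla, 5000 cells/well; compound + CDCA 50 uM final; 16 h, 37 °C; B/G FRET substrate 2 h RT; fluorescence.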

[13] = qHTS assay to identify small molecule agonists of the farnesoid-X-receptor (FXR) signaling pathway - cell viability counter screen (AID 743218); note: nearly all actives have a fitted effect of over 45% in size
Summary of the method: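 HEK 293T FXR-bla cells; 5 h pre-incubation, 16 h compound exposure at 37 C; LiveBLAzer substrate 2 h RT, then CellTiter-Glo 30 min RT, luminescence.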

[14] = biological target: Bile acid receptor (Homo sapiens) (UniProt Q96RI1); assay: qHTS assay to identify small molecule agonists of the farnesoid-X-receptor (FXR) signaling pathway (AID 743220; active = well fitted activation curve with a large enough effect in the signal ratio in the repeat runs, not every such curve was filed as active; the % refers to the signal ratio)
Summary of the method: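 Beta-lactamase reporter under UAS control in GeneBLAzer FXR HEK 293T cells (5000/well) measured with LiveBLAzer FRET substrate after 2 h at room temperature. Compound exposure lasted 16 h at 37C.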

[15] = qHTS assay to identify small molecule antagonists of the farnesoid-X-receptor (FXR) signaling pathway - cell viability counter screen (AID 743221; active = well fitted cell-killing curve with a large enough effect in the repeat runs, not every such curve was filed as active; note: nearly all actives have a fitted effect of over 50% in size)
Summary of the method: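 CellTiter-Glo, 30 min RT, luminescence; same wells as the LiveBLAzer FRET read. Cells: FXR-UAS-bla HEK 293T. Treatment: compound with chenodeoxycholic acid 50 uM final, 16 h at 37 C.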

[16] = qHTS assay to identify small molecule antagonists of the peroxisome proliferator-activated receptor gamma (PPARg) signaling pathway - cell viability counter screen (AID 743194); note: nearly all actives have a fitted effect of over 55% in size
Summary of the method: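 Cytotoxicity counter screen in PPARg-bla HEK293H cells, same wells as reporter assay. Compounds plus 50 nM rosiglitazone (final) for 17 h at 37 C, then viability read by CellTiter-Glo luminescence.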

[17] = qHTS assay for small molecule agonists of the antioxidant response element (ARE) signaling pathway (AID 743202; active = well fitted activation curve with a large enough effect in the signal ratio in the repeat runs, not every such curve was filed as active; the % refers to the signal ratio)
Summary of the method: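 Agonist mode reporter screen: HepG2 cells with ARE-controlled beta-lactamase are incubated with test compounds for 16 h at 37 C, and beta-lactamase activity is measured as fluorescence of cleaved B/G FRET substrate.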

[18] = biological target: Peroxisome proliferator-activated receptor delta (Homo sapiens) (UniProt Q03181); assay: qHTS assay to identify small molecule agonists of the peroxisome proliferator-activated receptor delta (PPARd) signaling pathway (AID 743212; calls by dose curve)
Summary of the method: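 Quantitative high-throughput agonist screen in a HEK293H beta-lactamase reporter line under UAS control. Compounds in DMSO, at 37 C. Fluorescence read after 2 h with FRET substrate at room temperature.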

[19] = biological target: Vitamin D3 receptor (Homo sapiens) (UniProt P11473); assay: qHTS assay to identify small molecule agonists of the vitamin D receptor (VDR) signaling pathway (AID 743222; calls by dose curve)
Summary of the method: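 VDR-bla cells, 2,000/well; 4 h preincubation 37C; cpd (DMSO) 16 h; LiveBLAzer B/G substrate 2 h RT; fluorescence intensity read.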

[20] = biological target: Vitamin D3 receptor (Homo sapiens) (UniProt P11473); assay: qHTS assay to identify small molecule antagonists of the vitamin D receptor (VDR) signaling pathway (AID 743223; active = well fitted inhibition curve with a large enough effect in the signal ratio in the repeat runs, not every such curve was filed as active; the % refers to the signal ratio)
Summary of the method: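 After VDR-bla cells are plated and left 4 h at 37C, DMSO-dissolved compounds and 3 nM (final) calcitriol agonist are added. Incubation continues 16 h at 37C; FRET beta-lactamase substrate then develops 2 h at room temperature.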

Chain of Peroxisome proliferator-activated receptor delta (Homo sapiens) (Q03181 whole entry, looked up): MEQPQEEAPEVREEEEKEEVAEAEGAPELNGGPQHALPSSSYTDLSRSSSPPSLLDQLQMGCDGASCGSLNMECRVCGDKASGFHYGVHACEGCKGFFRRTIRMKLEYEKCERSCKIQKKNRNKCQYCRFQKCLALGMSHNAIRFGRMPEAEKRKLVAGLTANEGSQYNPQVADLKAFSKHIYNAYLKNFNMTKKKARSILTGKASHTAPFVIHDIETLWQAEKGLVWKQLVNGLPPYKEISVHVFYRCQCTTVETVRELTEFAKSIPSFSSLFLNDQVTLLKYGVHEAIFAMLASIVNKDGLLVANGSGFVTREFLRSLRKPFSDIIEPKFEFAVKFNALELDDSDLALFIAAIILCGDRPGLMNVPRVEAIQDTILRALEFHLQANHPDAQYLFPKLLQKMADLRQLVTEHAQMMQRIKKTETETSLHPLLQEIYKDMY
Chain of Peroxisome proliferator-activated receptor gamma (Homo sapiens) (P37231 whole entry, looked up): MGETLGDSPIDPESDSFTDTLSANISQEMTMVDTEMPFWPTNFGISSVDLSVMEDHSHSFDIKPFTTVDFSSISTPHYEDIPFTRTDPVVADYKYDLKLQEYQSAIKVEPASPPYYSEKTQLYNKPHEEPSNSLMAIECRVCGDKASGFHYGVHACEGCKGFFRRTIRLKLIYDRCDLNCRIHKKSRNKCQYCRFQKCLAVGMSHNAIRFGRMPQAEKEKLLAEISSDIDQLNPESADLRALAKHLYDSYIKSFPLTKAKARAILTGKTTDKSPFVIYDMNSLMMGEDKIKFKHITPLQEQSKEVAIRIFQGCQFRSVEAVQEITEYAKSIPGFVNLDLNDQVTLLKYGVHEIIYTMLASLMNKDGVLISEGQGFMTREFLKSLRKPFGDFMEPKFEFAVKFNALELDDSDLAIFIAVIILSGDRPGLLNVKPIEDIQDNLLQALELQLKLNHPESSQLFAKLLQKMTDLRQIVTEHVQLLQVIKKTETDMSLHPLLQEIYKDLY
Chain of Vitamin D3 receptor (Homo sapiens) (P11473 whole entry, looked up): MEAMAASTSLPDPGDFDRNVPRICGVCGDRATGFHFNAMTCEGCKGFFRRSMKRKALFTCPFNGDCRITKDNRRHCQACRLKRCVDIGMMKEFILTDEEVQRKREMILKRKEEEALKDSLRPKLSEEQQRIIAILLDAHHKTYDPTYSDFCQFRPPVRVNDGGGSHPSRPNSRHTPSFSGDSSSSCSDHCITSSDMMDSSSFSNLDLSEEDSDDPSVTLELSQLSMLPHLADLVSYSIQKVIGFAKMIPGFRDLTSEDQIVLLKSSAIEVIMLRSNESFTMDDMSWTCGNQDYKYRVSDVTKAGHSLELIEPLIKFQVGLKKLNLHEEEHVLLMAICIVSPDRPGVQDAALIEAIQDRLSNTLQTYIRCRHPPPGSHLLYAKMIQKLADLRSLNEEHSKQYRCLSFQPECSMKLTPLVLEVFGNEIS
Chain of Aryl hydrocarbon receptor (Homo sapiens) (P35869 whole entry, looked up): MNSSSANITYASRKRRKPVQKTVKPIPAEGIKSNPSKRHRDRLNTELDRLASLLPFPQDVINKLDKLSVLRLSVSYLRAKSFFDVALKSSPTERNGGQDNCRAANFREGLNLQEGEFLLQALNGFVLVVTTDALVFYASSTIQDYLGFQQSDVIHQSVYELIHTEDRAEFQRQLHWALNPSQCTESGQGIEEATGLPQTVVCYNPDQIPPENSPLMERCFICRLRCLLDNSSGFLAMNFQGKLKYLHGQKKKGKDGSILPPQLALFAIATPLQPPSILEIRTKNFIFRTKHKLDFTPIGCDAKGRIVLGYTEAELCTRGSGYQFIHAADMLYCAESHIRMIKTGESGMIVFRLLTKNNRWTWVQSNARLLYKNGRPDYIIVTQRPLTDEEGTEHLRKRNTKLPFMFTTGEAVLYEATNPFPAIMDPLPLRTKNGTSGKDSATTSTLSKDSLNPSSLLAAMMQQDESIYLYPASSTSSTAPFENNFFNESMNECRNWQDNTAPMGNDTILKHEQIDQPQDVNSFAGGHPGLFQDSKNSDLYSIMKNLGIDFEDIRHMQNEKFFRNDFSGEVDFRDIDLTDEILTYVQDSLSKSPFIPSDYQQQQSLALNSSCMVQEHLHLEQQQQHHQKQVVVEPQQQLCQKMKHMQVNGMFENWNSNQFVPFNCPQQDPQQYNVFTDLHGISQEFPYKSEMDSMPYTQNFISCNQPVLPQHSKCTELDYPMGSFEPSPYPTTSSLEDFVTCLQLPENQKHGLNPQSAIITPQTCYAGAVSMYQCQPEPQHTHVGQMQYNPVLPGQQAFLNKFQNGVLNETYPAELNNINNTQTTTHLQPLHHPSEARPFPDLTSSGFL
Chain of Bile acid receptor (Homo sapiens) (Q96RI1 whole entry, looked up): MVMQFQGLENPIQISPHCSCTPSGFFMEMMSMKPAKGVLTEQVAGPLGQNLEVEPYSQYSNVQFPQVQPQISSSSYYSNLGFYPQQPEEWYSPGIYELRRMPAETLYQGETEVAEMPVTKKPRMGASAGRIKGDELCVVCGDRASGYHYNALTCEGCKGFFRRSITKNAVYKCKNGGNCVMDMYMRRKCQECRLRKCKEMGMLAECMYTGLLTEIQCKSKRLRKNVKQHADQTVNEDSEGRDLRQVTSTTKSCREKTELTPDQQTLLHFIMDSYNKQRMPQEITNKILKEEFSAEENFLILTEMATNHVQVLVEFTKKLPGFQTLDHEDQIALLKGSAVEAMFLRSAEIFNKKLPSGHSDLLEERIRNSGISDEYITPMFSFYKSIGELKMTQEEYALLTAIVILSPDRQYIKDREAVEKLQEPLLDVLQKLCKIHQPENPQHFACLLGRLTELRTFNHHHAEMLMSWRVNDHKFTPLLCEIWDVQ

Structure (SMILES) | Potency [1] | Potency [2] | Potency [3] | outcome [4] | Potency [5] | Potency [6] | outcome [7] | outcome [8] | Potency [9] | Potency [10] | Potency [11] | outcome [12] | Potency [13] | outcome [14] | Potency [15] | outcome [16] | Potency [17] | outcome [18] | outcome [19] | outcome [20]
CC[N+](C)(C)c1cccc(O)c1 | inactive | inactive | inactive | inactive | inactive | inactive | inactive | inactive | inactive | inactive | inactive | inactive | inactive | inactive | inactive |  |  |  |  | 
C[N+](C)(C)CC(O)CC(=O)[O-] (stereo not drawn) | inactive | inactive | inactive | inactive |  | inactive | inactive | inactive | inactive | inactive | inactive |  |  |  | inactive | inactive | inactive | inactive | inactive | inactive
O=C(O)CCCl | inactive | inactive | inactive | inactive |  | inactive | inactive | inactive | inactive |  |  |  | inactive |  | inactive | inactive |  |  | inactive | 
NC(CSCC(=O)O)C(=O)O (stereo not drawn) | inactive | inactive | inactive | inactive |  |  | inactive | inactive |  | inactive | inactive | inactive |  |  | inactive | inactive | inactive | inactive | inactive | inactive
CC/C=C\CCOC(C)=O | inactive | inactive | inactive |  | inactive | inactive |  | inactive | inactive | inactive | inactive | inactive | inactive | inactive | inactive | inactive | inactive | inactive | inactive | inactive
CC(C)CCCC(C)N (stereo not drawn) | inactive | inactive | inactive | inactive |  | inactive | inactive | inactive | inactive |  |  |  | inactive |  | inactive | inactive |  |  | inactive | inactive
CCC=O | inactive | inactive | inactive | inactive |  | inactive | inactive |  | inactive | inactive |  |  | inactive |  | inactive | inactive | inactive | inactive | inactive | inactive
COC(C)(C)CCCC(C)CC=O (stereo not drawn) | inactive | inactive | inactive |  | inactive | inactive | inactive | inactive | inactive |  | inactive | inactive | inactive |  | inactive | inactive | inactive | inactive | inactive | inactive
CN1C(=O)N(C)C(O)C1O (stereo not drawn) | inactive | inactive | inactive | inactive |  | inactive |  |  |  | inactive | inactive |  | inactive |  | inactive | inactive | inactive | inactive | inactive | inactive
NS(=O)(=O)c1ccccc1Cl | inactive | inactive | inactive | inactive |  | inactive |  | inactive |  |  | inactive |  |  |  | inactive |  | inactive |  | inactive | 
COc1cc(C(=O)N2CCCCCCC2)cc(OC)c1OC | inactive | inactive | inactive | inactive |  | inactive |  | inactive | inactive |  | inactive | inactive | inactive | inactive | inactive | inactive | inactive | inactive | inactive | 
CCC(=O)OC(C)c1ccccc1 (stereo not drawn) | inactive | inactive | inactive |  | inactive | inactive | inactive | inactive | inactive | inactive | inactive | inactive |  | inactive | inactive | inactive | inactive | inactive | inactive | 
CO[C@]12C[C@@H](COC(=O)c3cncc(Br)c3)CN(C)[C@@H]1Cc1cn(C)c3cccc2c13 | inactive | 29.8 µM (active) | inactive | inactive |  | inactive |  | inactive | inactive |  |  |  |  |  | inactive | inactive | inactive |  | inactive | 
O=C(O)c1ccccc1OP(=O)(O)O | inactive | inactive | inactive | inactive |  |  | inactive | inactive | inactive |  | inactive |  | inactive |  | inactive | inactive | inactive |  | inactive | inactive
C=CCCCCCCCCC=O | inactive | inactive | inactive | inactive |  | inactive | inactive | inactive |  | inactive |  |  | inactive |  | inactive | inactive |  |  |  | inactive
CCCC(=O)O[C@]1(C(=O)CO)CC[C@H]2[C@@H]3CCC4=CC(=O)CC[C@]4(C)[C@H]3[C@@H](O)C[C@@]21C | inactive | inactive | inactive | inactive |  | inactive | inactive | inactive |  |  | inactive |  | inactive |  | inactive | inactive |  | inactive | inactive | 
N=C(N)c1ccc2cc(OC(=O)c3ccc(N=C(N)N)cc3)ccc2c1 | inactive | inactive | inactive | inactive |  | inactive |  | inactive | inactive | inactive | inactive | inactive | inactive | inactive | inactive | inactive |  |  | inactive | inactive
CCCN1CCCC[C@H]1C(=O)Nc1c(C)cccc1C | inactive | inactive | inactive | inactive |  | inactive | inactive | inactive | inactive |  |  | inactive | inactive |  | inactive | inactive |  | inactive |  | inactive
